Test results reported in ChEMBL document CHEMBL1157539, “Thousands of chemical starting points for antimalarial lead identification” (Nature, 2010).

test system: Plasmodium falciparum; assay: GSK_TCMDC: Inhibition of Plasmodium falciparum 3D7 in whole red blood cells, using parasite LDH activity as an index of growth. Test compounds present at 2uM; format: functional

Row | SMILES | Inhibition [%]
1 | CN(N=Cc1ccccc1)C(=N)NCCCC#Cc1cccc(CN2CCCC2)c1 | 89
2 | COCCNCc1cccc(-c2ccc3nccc(Nc4cc(O)ccc4C)c3c2)c1 | 100
3 | O=C(NCCN1CCCCC1)c1ccc(Nc2nccc(Nc3ccc(Oc4ccccc4)cc3)n2)cc1 | 100
4 | COc1cc(C(=O)NCCCN2CCN(c3cccc(Cl)c3)CC2)ccc1-c1nc2cc(Cl)c(F)cc2[nH]1 | 100
5 | O=C(O)C(F)(F)F.OCCN1CCN(Cc2cccc(-c3cccc(-c4nc5cc(F)ccc5[nH]4)c3)c2)CC1 | 100
6 | CC(Nc1ncc(-c2ccsc2)c(-c2nccs2)n1)c1ccc2c(c1)OCCO2 (centres undefined) | 81
7 | COc1cc(NC(=O)Nc2cccc3ccccc23)c(OC)cc1Cl | 97
8 | COc1ccc(CNC2Cc3ccccc3C2)cc1-c1ccc(S(=O)(=O)NCc2ccccc2)s1.O=C(O)C(F)(F)F | 97
9 | Fc1ccc(-c2oc(C3CCN(CCc4ccc(-c5noc(=S)[nH]5)cc4)CC3)nc2COCC(F)(F)F)cc1 | 97
10 | O=C(Nc1cc(Cl)ccc1O)c1cc(-c2ccccc2O)no1 | 95
11 | NC(=O)c1ccccc1OCC(=O)Nc1ccc(-c2cccc(-c3nc4cc(C(F)(F)F)ccc4[nH]3)c2)cc1 | 100
12 | CCC(O)(C#Cc1c(C)nc(N)nc1N)CC | 97
13 | CCn1c(Sc2ccc(C#N)c([N+](=O)[O-])c2)nnc1-c1ccc(OC)cc1 | 98
14 | Cc1cc(N[C@@H](Cc2ccccc2)C(=O)NC2CCCC2)nc(NCCc2ccc(F)cc2)n1.O=C(O)C(F)(F)F | 100
